The list is not random: actives were taken first. Their share in the collection is about 12%.
Sm TGR block: S. mansoni TGR enzyme inhibition; purified TGR, DTNB reduction, TNB absorbance 405 nm; Potency, µM (doses to about 114 µM), for inactives: top-dose activity change, negative = inhibition, actives largely listed as inhibitors; hit rate 3% among 360,000; AID 485364; note: % is set by controls: 0 for no effect and ±100 for the full control effect; nearly all actives have a fitted effect of over 60% in size
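TGR 20 nM + NADPH 100 uM (dispensed conc.), cpd preinc 15 min RT; start with NADPH (500 uM addition) then DTNB (15 mM addition). Kinetic TNB absorbance, 405 nm filter. Four-parameter Hill fit across titration.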
SARS PLpro yeast: inhibitors of SARS-CoV papain-like protease in yeast. S. cerevisiae expressing SARS-CoV PLpro, growth rescue. Potency, µM (titrated, usually from 32.9 µM), inactives show top-dose activity, positive = growth rescue, actives largely listed as activators. hit rate 0.19% among 330,000. AID 485353; calls by dose curve; note: 0% is about no effect; nearly all actives have a fitted effect of over 55% in size
Pf growth 96h: P. falciparum growth inhibition at 96 hour, primary screen for plastid delayed-death inhibitors. AID 504834. P. falciparum luciferase reporter growth, 96 h. hit rate 6.9% among 320,000. Potency, µM (highest dose often 28.7 µM), without a hit: top-dose activity change, negative = inhibition, actives largely listed as inhibitors; note: % is set by controls: 0 for no effect and ±100 for the full control effect
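Readout is luminescence from an integrated firefly luciferase in P. falciparum. Red cells, 2% hematocrit and 0.05% parasitemia final, were cultured with compound through two parasite generations (96 hours) at 37 C, 5% CO2.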
Pf growth 48h: inhibits P. falciparum growth in the first generation, 48 h. P. falciparum luciferase growth in erythrocytes, 48 h. Potency, µM (top dose mostly 28.7 µM), inactives show at the highest dose activity change, negative = inhibition, actives largely listed as inhibitors. hit rate 5.9% among 310,000; note: % is set by controls: 0 for no effect and ±100 for the full control effect
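Here the parasites carry a stable luciferase gene and grow inside erythrocytes in Albumax-based RPMI medium with compound for one erythrocytic cycle. Activity is scored as loss of luminescent signal.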
* marks the source's active call; other numbers are inactive results; u = inconclusive; x = no result shown; [ ] = dose if it differs, or a comment. Unless noted, calls come from the whole dose curve; as a rule, active = well fitted curve in the direction sought with a large enough effect; inconclusive = small, poorly fitted or top-dose-only effect, or another doubt; inactive = no such curve, though single readings can be large; an effect the other way counts as inactive or inconclusive. Potency is the fitted concentration of half-maximal effect.

SMILES	Sm TGR block	SARS PLpro yeast	Pf growth 96h	Pf growth 48h
NC1=NC2(CCCCC2)N(c2ccc(F)cc2)C(N)=N1	2%	4%	-3%	13µM*
COC(=O)C1=C(c2ccc(F)cc2OCc2ccccc2)C[C@@H]2CC[C@H]1N2C(=O)NCc1ccco1	u	1%	u	u
COc1ccc(CCNC(=O)NC2CCCCC2)cc1	-2%	5%	1%	10%
CN(C)c1cc[n+](CC(=O)c2ccc(Br)cc2)cc1	-7%	0%	u	u
COc1ccccc1/C=C/c1nc(S(=O)(=O)c2ccccc2)c(NCCN(C)C)o1	22µM*	0%	-30%	u
CC1(C)N=C(N)NC(Nc2cccc(Br)c2)=N1	3%	7%	1.2µM*	x
Cc1oc(-c2ccccc2F)nc1CS(=O)CC(=O)N1CCC2(CC1)OCCO2 (stereo not drawn)	28µM*	3%	u	35%
NC(=O)CSc1nc2scc(-c3ccc(Cl)cc3)c2c(=O)n1Cc1ccccc1	-11%	4%	8.3µM*	12µM*
FC(F)(F)c1ccc(CN2C[C@@H]3C(c4ccccc4)C4(c5cccnc5)CC3(C4)[C@H]2c2ccccc2)cc1 (stereo partly drawn)	u	-7%	3.3µM*	2.3µM*
c1ccc(Nc2ccccn2)cc1	-8%	1%	x	23%
CCOc1ccc(CCNC(=O)c2ccc(F)c(S(=O)(=O)N3CCOCC3)c2)cc1OCC	1%	-9%	u	u
O=C(c1ccc2c(c1)OCO2)n1nnc2ccccc21	10µM*	1%	48%	68%
N#Cc1cc(S(=O)(=O)c2ccccc2)c(N)[nH]c1=O	-1%	2%	u	3.7µM*
O=C(Nc1ccc2c(c1)CCCN2C(=O)c1cccs1)c1ccccc1Cl	2%	x	x	x
OC1(c2ccccc2)CCNC2CCCCC21 (stereo not drawn)	-4%	0%	10µM*	30%
CCCOC(=O)CSc1nnc2ccc3ccccc3n12	3%	x	x	x
CCOc1ccccc1NC(=O)CCSc1nc2n[nH]c(C)c2c(=N)n1-c1ccccc1Cl	5%	10%	115%	12µM*
N=c1ccn(Cc2ccc(Cl)c(Cl)c2)cc1	-10%	-3%	-33%	0.59µM*
CCC(C)NC(=O)CN1C(=O)c2cccnc2Oc2ccc(C)cc21 (stereo not drawn)	13%	x	x	x
CCN(Cc1ccccc1)C(c1ccncc1)c1nnnn1C(C)(C)C (stereo not drawn)	1%	-33%	-2%	u
CC1CCCCC12NC(=O)N(CC(=O)OCc1ccccc1F)C2=O (stereo not drawn)	x	-6%	x	x
Cc1ccc(S(=O)(=O)CC(=O)N2CCN(c3nc4c(F)cccc4s3)CC2)cc1	5%	x	x	x
COC(=O)c1ccc2c(c1)C(=O)/C(=C/c1ccc(O)cc1)O2	-1%	-2%	20%	60%
Cc1cccc(Nc2c3c(nc4ccccc24)CCC3)c1	6%	-1%	u	12µM*
CCN1CCN(Cc2ccc(NC(=O)c3cc(NC(=O)c4cc5cccc(OC)c5o4)cc(OC)c3)cc2C(F)(F)F)CC1	23%	0%	0.29µM*	0.83µM*
SMILES	Sm TGR block	SARS PLpro yeast	Pf growth 96h	Pf growth 48h
CC1(N2CCOCC2)CC2(O)C(=[N+]1[O-])CCc1c2no[n+]1[O-] (stereo not drawn)	32µM*	2%	-11%	-8%
Cc1ccccc1Nc1nc(N)nc(COC(=O)c2cccc(S(=O)(=O)N(C)C)c2)n1	3%	-2%	u	-22%
O=C(CSc1nnc(-c2cccnc2)s1)Nc1cccc(C(=O)O)c1	-6%	7%	38%	9%
Cc1cccc(CN2CCc3c(OCC(=O)N4CCCc5ccccc54)cccc3C2=O)c1	-13%	-14%	u	12µM*
Cc1ccc(Cl)cc1NC(=O)C(=O)N/N=C/c1ccc2c(c1)OCO2	-3%	-2%	u	6%
CSCCC(NS(=O)(=O)c1ccc(C)cc1)C(=O)NCC(C)(C)N1CCOCC1 (stereo not drawn)	0%	0%	u	u
O=C(CSc1nc2ccccc2c(=O)[nH]1)Nc1ccc(S(=O)(=O)N2CCCC2)cc1	-23%	-3%	2.3µM*	-16%
CCc1ccc(CN2CCCC(C(=O)c3sccc3C)C2)o1 (stereo not drawn)	5%	1%	29%	-4%
CCOc1ccc(CCNC(=O)CS(=O)(=O)Cc2nc(-c3cccc(Cl)c3)oc2C)cc1	-32%	x	x	x
O=C(O)c1cccc(Cn2c(Cl)c(/C=N/NC(=O)c3ccccc3)sc2=O)c1	56µM*	0%	73%	-3%

Source: PubChem BioAssay (National Center for Advancing Translational Sciences (NCATS))
